This passage reports growth inhibition results from PubChem BioAssay (NCI).

The structures appear in SMILES notation. The panel holds about 79,000 compounds, 15% with a hit somewhere; the sample as a whole holds those more often. Unmarked numbers belong to inactive results. Active and inactive are the calls of the source. No stated cut-off is given here; in the data, active means growth inhibition above about 70%; inactive means the rest.

A short description of assay [1]: NCI Yeast Anticancer Drug Screen. Data for the rad50 strain (AID 155).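 Further: 0% = growth of vehicle-only cultures of the same strain.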 To be noted: S. cerevisiae rad50 strain growth inhibition, active compounds read high. In a few lines: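 Readout: growth inhibition relative to vehicle-treated cultures. Compound exposure was carried out in a genetically defined yeast strain deficient in DNA damage repair.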
Assay [2] can be described thus: NCI Yeast Anticancer Drug Screen. Data for the mec2-1 strain (AID 157). To be noted: S. cerevisiae mec2-1 strain, active compounds read high. In a few lines:
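Yeast mec2-1 mutant treated with compound. Readout: growth inhibition vs vehicle controls.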

The nature of assay [3]: NCI Yeast Anticancer Drug Screen. Data for the sgs1 mgt1 strain (AID 161).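 Further: 0% = growth of cultures given vehicle only.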 To be noted: S. cerevisiae sgs1 mgt1 strain, active compounds read high. In a few lines: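 Test agents were incubated with a DNA-repair-mutant yeast strain. Growth was then read and compared against vehicle-treated controls.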
The nature of assay [4]: NCI Yeast Anticancer Drug Screen. Data for the cln2 rad14 strain (AID 165).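 Further: 0% = growth equal to vehicle treated cultures.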 The conditions noted are these: S. cerevisiae cln2 rad14 strain, active compounds read high. In outline: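 cln2 rad14 yeast strain; compound exposure; growth inhibition read vs vehicle controls.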
A short description of assay [5]: NCI Yeast Anticancer Drug Screen. Data for the bub3 strain (AID 167). The conditions noted are these: S. cerevisiae bub3 mutant strain, active compounds read high. In outline:
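Readout: yeast growth inhibition, expressed relative to vehicle-only wells. The test organism is a mutant strain from a panel with lesions in DNA repair or checkpoint genes.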

Assay [6] can be described thus: NCI Yeast Anticancer Drug Screen. Data for the mlh1 rad18 strain (AID 175). The conditions noted are these: S. cerevisiae mlh1 rad18 strain growth inhibition, active compounds read high. In a few lines: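 Yeast w/ defined DNA-repair lesions; compound exposure; growth vs vehicle controls → % inhibition.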
Setting [7] is: at 5.0 µM (retest, dose inferred, filed as 0.5).
The mark [8] stands for this setting: at 50.0 µM (retest, dose inferred, filed as 5.0).

On to `[CH3][Sn]([CH3])([S]CCS(=O)(=O)O)[S]CCS(=O)(=O)O`, for which the growth inhibition in assay [1] (setting [7]) is 10%; in assay [1] (setting [8]), 7%; in assay [1] (at 50.0 µM), 33.5%; in assay [2] (setting [7]) it was 9%; in assay [2] (setting [8]), 11%; in assay [2] (at 50.0 µM) it was 7.1%. Also, the growth inhibition in assay [3] (setting [7]) is -38%; in assay [3] (setting [8]) it was -30%; in assay [3] (at 50.0 µM), -9.75%; in assay [4] (setting [7]), -10%; in assay [4] (setting [8]), -12%; in assay [4] (at 50.0 µM), -5.95%. The growth inhibition in assay [5] (setting [7]) was -20%; in assay [5] (setting [8]), -24%; in assay [5] (at 50.0 µM), -12.2%; in assay [6] (setting [7]), 14%; in assay [6] (setting [8]) it was 11%; in assay [6] (at 50.0 µM), -61.6%.

For the molecule `O=S(=O)(CCBr)CCBr`, the growth inhibition is 51% in assay [1] (setting [7]); 68% in assay [1] (setting [8]); 88.3% (active) in assay [1] (at 50.0 µM); 43% in assay [2] (setting [7]); 56% in assay [2] (setting [8]); 84.2% (active) in assay [2] (at 50.0 µM). Further, the growth inhibition is 66% in assay [3] (setting [7]); 89% (active) in assay [3] (setting [8]); 88.4% (active) in assay [3] (at 50.0 µM); 92% (active) in assay [4] (setting [7]); 93% (active) in assay [4] (setting [8]); 41.9% in assay [4] (at 50.0 µM). Also, the growth inhibition was 80% (active) in assay [5] (setting [7]); 94% (active) in assay [5] (setting [8]); 83.2% (active) in assay [5] (at 50.0 µM); 33% in assay [6] (setting [7]); 57% in assay [6] (setting [8]); 85.2% (active) in assay [6] (at 50.0 µM).

Turning to `COc1cc(C2c3cc4c(cc3OC(N3CCOCC3)C2C)OCO4)cc(OC)c1OC` (stereo not given), the growth inhibition in assay [1] (setting [7]) is 18%; in assay [1] (setting [8]) it was 22%; in assay [1] (at 50.0 µM), -12.6%; in assay [2] (setting [7]) it was 21%; in assay [2] (setting [8]), 31%; in assay [2] (at 50.0 µM), -2.55%. Also, the growth inhibition in assay [3] (setting [7]) is -17%; in assay [3] (setting [8]), -10%; in assay [3] (at 50.0 µM), -1.05%; in assay [4] (setting [7]), 4%; in assay [4] (setting [8]), 0%; in assay [4] (at 50.0 µM), 4.2%. Further, the growth inhibition was 0% in assay [5] (setting [7]); -11% in assay [5] (setting [8]); 13.3% in assay [5] (at 50.0 µM); 22% in assay [6] (setting [7]); 28% in assay [6] (setting [8]); 0.7% in assay [6] (at 50.0 µM).

As to `CCC[CH2][Sn]1([CH2]CCC)[O]CC(COc2c(Cl)cc(Cl)cc2Cl)[O]1` (stereo not given), the growth inhibition is 94% (active) in assay [1] (setting [7]); 94% (active) in assay [1] (setting [8]); 91.2% (active) in assay [1] (at 50.0 µM); 92% (active) in assay [2] (setting [7]); 92% (active) in assay [2] (setting [8]); 91.3% (active) in assay [2] (at 50.0 µM). The growth inhibition in assay [3] (setting [7]) is 97% (active); in assay [3] (setting [8]) it was 97% (active); in assay [3] (at 50.0 µM), 90.2% (active); in assay [4] (setting [7]) it was 89% (active); in assay [4] (setting [8]), 89% (active); in assay [4] (at 50.0 µM), 90% (active). Moreover, the growth inhibition in assay [5] (setting [7]) was 89% (active); in assay [5] (setting [8]), 89% (active); in assay [5] (at 50.0 µM), 92.5% (active); in assay [6] (setting [7]), 91% (active); in assay [6] (setting [8]) it was 91% (active); in assay [6] (at 50.0 µM), 89.8% (active).

As for `COc1ccc([As+](c2ccccc2)(c2ccccc2)c2ccccc2)cc1`, the growth inhibition in assay [1] (setting [7]) was 82% (active); in assay [1] (setting [8]) it was 98% (active); in assay [1] (at 50.0 µM), 99.1% (active); in assay [2] (setting [7]), 88% (active); in assay [2] (setting [8]) it was 99% (active); in assay [2] (at 50.0 µM), 98.8% (active). For the same molecule, the growth inhibition in assay [3] (setting [7]) was 93% (active); in assay [3] (setting [8]) it was 99% (active); in assay [3] (at 50.0 µM), 98.7% (active); in assay [4] (setting [7]), 77% (active); in assay [4] (setting [8]), 98% (active); in assay [4] (at 50.0 µM), 99% (active). The growth inhibition was 95% (active) in assay [5] (setting [7]); 99% (active) in assay [5] (setting [8]); 99% (active) in assay [5] (at 50.0 µM); 91% (active) in assay [6] (setting [7]); 98% (active) in assay [6] (setting [8]); 99% (active) in assay [6] (at 50.0 µM).

In the case of `O=C1C(Cl)=C(Cl)C(=O)c2ccccc21`, the growth inhibition in assay [1] (setting [7]) was 99% (active); in assay [1] (setting [8]), 96% (active); in assay [1] (at 50.0 µM), 97.8% (active); in assay [2] (setting [7]), 55%; in assay [2] (setting [8]), 98% (active); in assay [2] (at 50.0 µM) it was 97% (active). In addition, the growth inhibition in assay [3] (setting [7]) was 99% (active); in assay [3] (setting [8]) it was 97% (active); in assay [3] (at 50.0 µM), 98.2% (active); in assay [4] (setting [7]) it was 99% (active); in assay [4] (setting [8]), 95% (active); in assay [4] (at 50.0 µM), 96.6% (active). In addition, the growth inhibition in assay [5] (setting [7]) was 98% (active); in assay [5] (setting [8]) it was 96% (active); in assay [5] (at 50.0 µM), 97.5% (active); in assay [6] (setting [7]) it was 99% (active); in assay [6] (setting [8]), 96% (active); in assay [6] (at 50.0 µM) it was 98% (active).

Take `CC(C)(C)S.[Hg]`: the growth inhibition in assay [1] (setting [7]) is 68%; in assay [1] (setting [8]) it was 98% (active); in assay [1] (at 50.0 µM), 99.5% (active); in assay [2] (setting [7]), 99% (active); in assay [2] (setting [8]), 98% (active); in assay [2] (at 50.0 µM), 99.7% (active). The growth inhibition is 98% (active) in assay [3] (setting [7]); 99% (active) in assay [3] (setting [8]); 99.7% (active) in assay [3] (at 50.0 µM); 99% (active) in assay [4] (setting [7]); 99% (active) in assay [4] (setting [8]); 99.2% (active) in assay [4] (at 50.0 µM). The growth inhibition in assay [5] (setting [7]) is 89% (active); in assay [5] (setting [8]) it was 99% (active); in assay [5] (at 50.0 µM), 99.5% (active); in assay [6] (setting [7]) it was 75% (active); in assay [6] (setting [8]), 99% (active); in assay [6] (at 50.0 µM) it was 99.5% (active).

For the molecule `NC(=O)c1ccc(C(=O)Nc2ccc([As](=O)(O)O)cc2)cc1`, the growth inhibition in assay [1] (setting [7]) was 30%; in assay [1] (setting [8]), 21%; in assay [1] (at 50.0 µM), -3.85%; in assay [2] (setting [7]), 6%; in assay [2] (setting [8]), 3%; in assay [2] (at 50.0 µM) it was -26.7%. Besides, the growth inhibition in assay [3] (setting [7]) is 22%; in assay [3] (setting [8]), 3%; in assay [3] (at 50.0 µM), -43.2%; in assay [4] (setting [7]), 2%; in assay [4] (setting [8]) it was -14%; in assay [4] (at 50.0 µM), 49.4%. The growth inhibition in assay [5] (setting [7]) was -7%; in assay [5] (setting [8]) it was 1%; in assay [5] (at 50.0 µM), -13.1%; in assay [6] (setting [7]), 11%; in assay [6] (setting [8]) it was 9%; in assay [6] (at 50.0 µM), -15.9%.

In the case of `CC(C)CC(C)(c1ccc(O)cc1)c1ccc(O)cc1`, the growth inhibition in assay [1] (setting [7]) is 81% (active); in assay [1] (setting [8]), 98% (active); in assay [1] (at 50.0 µM) it was 92% (active); in assay [2] (setting [7]) it was 78% (active); in assay [2] (setting [8]) it was 99% (active); in assay [2] (at 50.0 µM), 93.5% (active). The growth inhibition is 99% (active) in assay [3] (setting [7]); 99% (active) in assay [3] (setting [8]); 93.8% (active) in assay [3] (at 50.0 µM); 80% (active) in assay [4] (setting [7]); 99% (active) in assay [4] (setting [8]); 92.6% (active) in assay [4] (at 50.0 µM). Moreover, the growth inhibition is 98% (active) in assay [5] (setting [7]); 99% (active) in assay [5] (setting [8]); 92.2% (active) in assay [5] (at 50.0 µM); 68% in assay [6] (setting [7]); 99% (active) in assay [6] (setting [8]); 92.3% (active) in assay [6] (at 50.0 µM).

With `Nc1nc(N)c(-c2ccc(Cl)c(Cl)c2)c(COc2ccc(CNC(=O)Nc3cccc(S(=O)(=O)F)c3)cc2Cl)n1`, the growth inhibition was 2% in assay [1] (setting [7]); 11% in assay [1] (setting [8]); 26.8% in assay [1] (at 50.0 µM); -5% in assay [2] (setting [7]); 10% in assay [2] (setting [8]); 58.9% in assay [2] (at 50.0 µM). For the same molecule, the growth inhibition was -4% in assay [3] (setting [7]); 6% in assay [3] (setting [8]); 74.8% (active) in assay [3] (at 50.0 µM); -6% in assay [4] (setting [7]); 11% in assay [4] (setting [8]); -4.6% in assay [4] (at 50.0 µM). The growth inhibition in assay [5] (setting [7]) is 0%; in assay [5] (setting [8]), 20%; in assay [5] (at 50.0 µM), 13.2%; in assay [6] (setting [7]) it was 2%; in assay [6] (setting [8]), 42%; in assay [6] (at 50.0 µM) it was 66.4%.
